Most compounds without a hit are left out; they make up all but 0.78% or so of the library.
L3MBTL1 inh: L3MBTL1 (human) inhibition | Q9Y468 | AlphaScreen L3MBTL1–H3K9me1 peptide binding | Potency, µM (series often up to 57.1 µM), for inactives: at the highest dose activity, negative = inhibition, most hits filed as inhibitors | actives 0.66% (n = 230,000) | AID 485360; note: nearly all actives have a fitted effect of over 60% in size
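AlphaScreen assay: L3MBTL1 (50 nM final) was preincubated 30 min at room temperature with biotinylated H3(1-15)K9me1 peptide (75 nM final), then 30 min with library compounds; streptavidin donor and nickel chelate acceptor beads (10 ug/mL final) added, 30 min dark.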
BLM inh: blocks DNA unwinding by human BLM helicase | AID 2528 | actives 0.2% (n = 350,000) | Potency, µM (titrated, usually from 56.1 µM), for the others: at the highest dose activity change, negative = inhibition, most hits filed as inhibitors | P54132 | recombinant BLM DNA unwinding, fluorescence dequenching;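 note: plate controls were vehicle for no effect and no enzyme for full effect; nearly all actives have a fitted effect of over 35% in size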
RECQ1 inh: blocks DNA unwinding by human RECQ1; RECQ1 DNA unwinding, red fluorescence kinetic read; Potency, µM (highest dose often 57.3 µM), for inactives: at the top dose activity, negative = inhibition, most hits filed as inhibitors; actives 0.54% (n = 240,000); P46063;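 note: plate controls were vehicle for no effect and no enzyme for full effect; nearly all actives have a fitted effect of over 30% in size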
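RECQ1T1 50 nM; forked duplex (20 bp + 30-nt ss tails) 200 nM, ATP 2 mM final; pH 8.0, 2 mM MgCl2, 2.5 ug/ml poly(dI-dC); 15 min compound preincubation; discontinuous kinetic read over 2 h at RT.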
APE1 inh: inhibitors of human APE1 endonuclease; P27695; recombinant APE1, TAMRA/BHQ-2 abasic DNA cleavage fluorescence; Potency, µM (doses to about 65.8 µM), inactives show at the highest dose activity change, negative = inhibition, hits mostly inhibitors; actives 0.35% (n = 350,000); AID 2517;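 note: plate controls were vehicle for no effect and reference inhibitor for full effect; nearly all actives have a fitted effect of over 55% in size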
Target sequence (P27695 whole entry, looked up): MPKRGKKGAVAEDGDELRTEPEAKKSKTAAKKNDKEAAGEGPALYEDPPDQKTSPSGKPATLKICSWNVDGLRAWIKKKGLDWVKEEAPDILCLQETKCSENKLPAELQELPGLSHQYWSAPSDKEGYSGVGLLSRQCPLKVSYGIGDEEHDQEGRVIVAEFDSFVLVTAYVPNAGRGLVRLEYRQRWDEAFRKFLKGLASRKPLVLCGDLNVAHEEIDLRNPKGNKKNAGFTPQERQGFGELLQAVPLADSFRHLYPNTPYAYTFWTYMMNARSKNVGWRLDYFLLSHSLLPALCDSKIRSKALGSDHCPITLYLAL
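Endonuclease cleavage of a quenched abasic-site DNA duplex (50 nM) by APE1 (0.75 nM) was tracked by TAMRA dequenching. Compounds were preincubated with enzyme 15 min at room temperature; data normalized to buffer-only and DMSO wells plus NSC13755 control.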
* hit, by the source's call; i = inactive; ? = inconclusive; nt = no result given; ! = not confirmed by another sample; [ ] = another dose, or the depositor's remark. Calls come from the whole dose curve; as a rule, active = well fitted curve in the direction sought with a large enough effect; inconclusive = small, poorly fitted or top-dose-only effect, or another doubt; inactive = no such curve, though single readings can be large; an effect the other way counts as inactive or inconclusive. Unless noted, % is set by controls: 0 for no effect and ±100 for the full control effect; potency is the fitted concentration of half-maximal effect.

SMILES	L3MBTL1 inh	BLM inh	RECQ1 inh	APE1 inh
S=C(Nc1ccccc1)Nc1nc2ccccc2n1CCOc1ccc(Cl)cc1	11µM*	-7%	-11%	2%
O=C(Nc1nc(-c2ccccn2)cs1)c1cc(Cl)ccc1[N+](=O)[O-]	10µM*	-10%	-3%	-3%
O=c1cc(-c2cccc(O)c2O)oc2ccccc12	nt	0%	6.3µM*	-6%
CC(/C=C/C=C(\C)C(=O)O[C@@H]1O[C@H](CO[C@@H]2O[C@H](CO)[C@@H](O)[C@H](O)[C@H]2O)[C@@H](O)[C@H](O)[C@H]1O)=C\C=C\C=C(C)\C=C\C=C(/C)C(=O)O[C@@H]1O[C@H](CO[C@@H]2O[C@H](CO)[C@@H](O)[C@H](O)[C@H]2O)[C@@H](O)[C@H](O)[C@H]1O	nt	1%	nt	nt
CC(C)c1ccccc1NC(=O)CN1C(=O)c2cccc3cccc1c23	nt	-1%	nt	nt
C=CCn1c(NC(=O)c2ccccc2Cl)c(C#N)c2nc3ccccc3nc21	?	1µM*	?	-5%
COc1ccc(NC(=O)COC(=O)c2cc3c(s2)CCC3)cc1	?	nt	nt	5.3µM*
O=C(/C=C\c1ccccc1)c1ccccc1O	nt	1%[12.4 µM]	i[11.5 µM]	1%[12.4 µM]
O=Cc1cccc(Br)c1	nt	nt	4%	0%
c1ccc(N2CCN(c3nc4ccccc4n4nnnc34)CC2)cc1	3.5µM*	-3%	-3%	-2%
Cc1cc(C)cc(NC(=O)c2sc3nc[nH]c(=O)c3c2C)c1	nt	-3%	nt	nt
CC1(C)S[C@@H]2[C@H](NC(=O)[C@H](N)c3ccccc3)C(=O)N2[C@H]1C(=O)O	-9%	?	20µM*!	10µM*!
Cc1ccccc1NS(=O)(=O)c1ccc2[nH]cc(C(=O)N(C)Cc3ccco3)c(=O)c2c1	?	-2%	32µM*	35µM*
COCCCn1c(=O)/c(=C\c2ccc(OC(F)F)c(OC)c2)s/c1=C(/C#N)C(=O)NCCOC	15%	-3%	12%	14%
O=C(Nc1ccc(S(=O)(=O)Nc2nccs2)cc1)c1cccc(F)c1	nt	-2%	nt	13%
NC(C(=O)O)[C@H](O)C(=O)O (some centres not stated)	nt	nt	-10%	3%
COc1ccc(C2C3=C(CCCC3=O)Nc3nc(-c4cc(OC)c(OC)c(OC)c4)nn32)cc1OC (configuration not stated)	-6%	-10%	-12%	-2%
Nc1c(C(=O)NCc2ccco2)sc2nc3c(cc12)C(=O)CCC3	32µM*	-30%	-24%	?
NC(=O)C1CCN(c2nc(-c3ccccc3)cs2)CC1	nt	nt	nt	2%
O=C(c1cc2cc([N+](=O)[O-])ccc2oc1=O)n1cccn1	40µM*	0%	i	-1%
CCc1nn2c(=O)cc(COc3ccc(/C=C4\C(=N)N5N=C(C)SC5=NC4=O)cc3)nc2s1	nt	13µM*	?	?
Cc1ccc(O)c2ncccc12	nt	8%	nt	nt
CC(C)C(NC(=O)C(CC(=O)O)NC(=O)C(CCCCN)NC(=O)C(N)CCCN=C(N)N)C(=O)NC(Cc1ccc(O)cc1)C(=O)O (configuration not stated)	nt	3%	nt	nt
O=C(CNC(=O)c1ccc(Br)o1)NCc1ccc(Cl)cc1Cl	nt	-5%	nt	13µM*
COc1cccc(CNC(=O)Cn2ncc3c4ccccc4n(C)c3c2=O)c1	nt	-6%	nt	nt
SMILES	L3MBTL1 inh	BLM inh	RECQ1 inh	APE1 inh
Cc1cc(-c2n[nH]c(=S)n2/N=C/c2ccc(Cl)c([N+](=O)[O-])c2)n[nH]1	-2%	2%	-5%	20%
Cc1cccc(C)c1NC(=O)CN1C(=O)S/C(=C\c2cccn2-c2cccc(C(=O)O)c2)C1=O	-9%	-19%	-6%	-11%
COc1cccc(NS(=O)(=O)c2ccc3c(c2)C2C=CCC2C(c2ccc(C(=O)O)cc2)N3)c1 (configuration not stated)	10µM*	-22%	-9%	-5%
CCCCC(=O)Nc1ccc(C(=O)NNC(=O)c2ccc(C)c(Br)c2)cc1	-2%	-13%	-9%	25µM*
Oc1cc(Nc2ccncc2)cc2cccnc12	22µM*	nt	nt	16%
O=c1c(O)c(-c2ccc(O)c(O)c2)oc2ccccc12	nt	-9%	2.2µM*	?
O=C(Sc1cccc2cccnc12)c1ccc(F)cc1	4.5µM*	-3%	-9%	21%
CC(=O)c1cccc(NC(=O)c2ccc3c(c2)c(C)c(C)n3Cc2ccc(Cl)cc2)c1	nt	-7%	nt	nt
CC(C)CCCC(C)CCCC(C)CCCC(C)C(=O)O (configuration not stated)	nt	?	-11%	-1%
COc1ccccc1N1CCN(C(=O)c2cnn(-c3ccc(F)cc3F)c2C2CCNCC2)CC1	nt	-4%	nt	nt
Cc1ccc(CSc2nnc(SCC(=O)N/N=C/C=C/c3ccco3)s2)cc1	?	?	-26%	35µM*
CC(C)N=c1scc(-c2ccco2)n1/N=C/c1ccc(O)c(O)c1	?	-13%	i	-1%
CC[C@H]1OC(=O)[C@H](C)C(=O)[C@H](C)[C@@H](OC2O[C@H](C)C[C@H](N(C)C)[C@@H]2O)[C@@](C)(OC)C[C@@H](C)C(=O)[C@@H](C)C2N(CCCCn3cnc(-c4cccnc4)c3)C(=O)O[C@@]21C (some centres not stated)	nt	-11%	nt	nt
CC[C@]12c3[nH]c4cc(CCC(=O)N(C)C)ccc4c3CCN1C(=O)[C@@H](CC(=O)NCCCOC)C[C@@H]2C(=O)N1CCN(C(=O)C2CC2)CC1	26%	nt	nt	21µM*
O=C(N/N=C/c1cc(Br)ccc1O)c1ccncc1	32µM*	2%	13%	1%
CC(=O)OC[C@]12CC[C@H]3[C@@](C)(CC[C@H]4C(C)(C)CCC[C@]34C)[C@@H]1C[C@@H](C1=CC(=O)O[C@@H]1OC(C)=O)O2	-4%	nt	nt	6%
Cn1cc(C(=O)[C@@H]2CCc3[nH]cnc3C2)c2ccccc21	nt	-14%	nt	nt
NC(=S)N/N=C/c1cccc(O)c1O	28µM*	1%	-10%	?
Cc1cc(C(=O)O)ccc1[C@H](N)C(=O)O	nt	-2%	3%	40µM*!
O=C(N/N=C/c1ccc([N+](=O)[O-])o1)c1cc2c(ccc3ccccc32)o1	6.3µM*	7.9µM*	-2%	18%
O=C(O)c1cc(C(=O)O)c(C(=O)N(Cc2cccc(Oc3ccccc3)c2)[C@H]2CCCc3ccccc32)cc1C(=O)O	nt	1%	-2%	1%
CC(=O)CC(=O)Nc1ccccc1	nt	nt	-1%	1%
C=CCC(C)(O)c1ccsc1 (configuration not stated)	nt	-2%	-4%	0%
O=C(CCC(=O)Nc1ccc(F)cc1)N/N=C/c1ccc(O)cc1O	nt	-12%	-3%	4%
O=C(Nc1nc(-c2ccccn2)cs1)c1ccc([N+](=O)[O-])o1	13µM*	-18%	-11%	-12%
Cc1cc(C)n(-c2nc3ccccc3s2)n1	10%	1%	16%	3%
CN1CCN(C2CCN(Cc3ccc(O)c4ncccc34)CC2)CC1	14µM*	nt	nt	7%
Cc1ccc(NC(=O)C2CCN(c3nc(-c4ccc(C(C)C)cc4)no3)CC2)c(Cl)c1	nt	-3%	nt	nt
CSc1ncc(C(=O)Nc2ccc(C)c(Cl)c2)c(-c2ccccc2)n1	nt	-5%	nt	nt
O=c1c(-c2ccc(Cl)cc2)nc2cnc(N3CCNCC3)nc2n1CCc1ccccc1	nt	3%	i	3%
